Records with an inconclusive call do not appear. Entries that show only a call come without a potency. Calls of active or inactive are those of the source. Calls come from the whole dose curve.
Test: Nuclear factor erythroid 2-related factor 2/antioxidant responsive element (Nrf2/ARE) small molecule agonists: luciferase reporter gene qHTS assay in human keratinocytes (AID 1919969); note: nearly all actives have a fitted effect of over 35% in size
Conditions: KeratinoSens HaCaT ARE-luciferase, luminescence, 24 h; series mostly up to 92.4 µM
Potency is the fitted concentration of half-maximal effect.

SMILES | Potency
COc1cc(CC(C)N)cc2c1OCO2 (stereo not given) | inactive
O=c1ssc(Cl)c1Cl | 24.3 µM (active)
N#CC(C#N)=C(C#N)C#N | inactive
OC(Cc1ccccc1Cl)(Cn1[nH]cnc1=S)C1(Cl)CC1 (stereo not given) | 10.9 µM (active)
[O-][Br+2]([O-])O | inactive

From PubChem BioAssay (Tox21)
